Compound activity: PubChem BioAssay, National Center for Advancing Translational Sciences (NCATS)
Chronic BCR inh: inhibitors of chronic active B-cell receptor signaling; Potency, µM (highest dose often 46.1 µM), most hits filed as inhibitors; ABC-DLBCL IkBa-CBG/CBR reporter, luminescence ratio, 4 h; 340,000 compounds, 0.05% hits; AID 493014; active = well fitted inhibition curve with a large enough effect in the signal ratio, with a control signal flat, not every such curve was filed as active; inconclusive = small, poorly fitted or top-dose-only effect, or effect the other way, or a change in a side signal; the % refers to the signal ratio
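Doxycycline induced both beetle luciferases in TMD8 lymphoma cells; IKK-driven degradation limits the IkappaBalpha-fused green signal, while red luminescence normalises for cell number and nonspecific effects. Compounds tested up to 46 uM, 4 hrs.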
IL-2 act: activators of IL-2; IL-2 activation reporter assay, cell-based qHTS; stimulated with anti-CD3/CD4/CD28 beads; in transgenic mouse T cells; 360,000 compounds, 0.065% hits; activation, % (series mostly up to about 46 µM); in the data active = activation above about 50%; inconclusive = mostly about 30% to 49%
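Unstimulated transgenic mouse T cells, 750 per well, received compound and, after 60 minutes, anti-CD3/anti-CD4 bead plus anti-CD28 stimulation. EGFP and DsRed were quantified after 18 hours.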
BRCA1 expr up: increases BRCA1 expression; Potency, µM (highest dose often 46.1 µM), usual class: activators; MCF7-BRCA1-FFLuc reporter, luminescence, 48 h; response scale: scaled: vehicle 0%, 10 µM genistein 100%; 380,000 compounds, 1.1% hits; AID 624202; also: nearly all actives have a fitted effect of over 80% in size
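MCF7-BRCA1-FFLuc, 2000 cells/well; 2 h attach, 37 °C/5% CO2; compound 48 h; luciferase substrate 15 min; luminescence end-point. Norm. to genistein 10 microM max activation and DMSO; concentration-response curves fitted.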
Mito fusion yeast: inhibitors of mitochondrial division or activators of mitochondrial fusion; S. cerevisiae fusion-defective mutant growth rescue, CellTiterGlo 48 h; Potency, µM (series often up to 46.1 µM), usual class: activators; 320,000 compounds, 0.23% hits; AID 485298; also: nearly all actives have a fitted effect of over 45% in size
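Compounds are tested for their ability to restore growth of mitochondrial fusion-defective yeast strains at non-permissive 37C in YPEG medium over 48 hours. Viability is quantified by luciferase luminescence.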
PTHR1 agonist: PTHR1 (human) receptor agonism; 410,000 compounds, 0.075% hits; AID 743266; Q03431; Potency, µM (titrated, usually from 115 µM), actives largely listed as activators; HEK293 GP2 PTHR1 cells, GloSensor cAMP luminescence, 1 h; also: nearly all actives have a fitted effect of over 55% in size
Target sequence (Q03431 whole entry, looked up): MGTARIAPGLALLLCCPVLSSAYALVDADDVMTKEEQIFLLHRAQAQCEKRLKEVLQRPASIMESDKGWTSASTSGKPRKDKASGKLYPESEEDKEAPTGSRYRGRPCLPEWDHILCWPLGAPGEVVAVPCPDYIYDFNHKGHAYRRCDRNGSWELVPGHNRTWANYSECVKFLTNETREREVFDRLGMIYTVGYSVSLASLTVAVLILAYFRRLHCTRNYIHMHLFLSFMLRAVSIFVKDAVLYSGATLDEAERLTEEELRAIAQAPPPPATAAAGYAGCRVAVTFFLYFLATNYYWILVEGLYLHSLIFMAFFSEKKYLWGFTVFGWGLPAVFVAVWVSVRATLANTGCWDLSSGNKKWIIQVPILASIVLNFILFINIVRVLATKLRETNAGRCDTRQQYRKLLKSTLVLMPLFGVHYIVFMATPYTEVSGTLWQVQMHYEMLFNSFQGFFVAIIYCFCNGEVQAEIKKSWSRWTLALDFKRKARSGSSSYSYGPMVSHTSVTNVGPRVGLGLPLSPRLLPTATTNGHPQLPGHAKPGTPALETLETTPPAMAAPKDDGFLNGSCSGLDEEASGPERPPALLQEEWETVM
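HEK-293-derived GP2 cells expressing PTHR1 and a GloSensor cAMP reporter, 3,000/well, plated overnight, given luciferin plus IBMX (each 0.5 mM as added) for 1 h at 37 °C, then compound for 1 h at 37 °C. Luminescence was read after 15 min at room temperature.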
TCR activator: activators of T cell receptors; primary human leukocytes, anti-CD3, IL-2 HTRF, 48 h; Potency, µM (series often up to 9.22 µM), most hits filed as activators; 330,000 tested, under 10 active; AID 504894
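Using a-CD3 beads without co-stimulation, primary human leukocytes were exposed to compounds for 48 hr. An HTRF IL-2 kit measured the cytokine, with europium-to-d2 energy transfer producing emission at 665nm upon 320nm excitation.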
A number is an active result; . = inactive; ? = inconclusive; / = no result given. Hits are enriched below; roughly 1.3% of the tested compounds scored in any of these assays. Unless noted, calls follow the shape of the dose curve; as a rule, active = well fitted curve in the direction sought with a large enough effect; inconclusive = small, poorly fitted or top-dose-only effect, or another doubt; inactive = no such curve, though single readings can be large; an effect the other way counts as inactive or inconclusive.

SMILES | Chronic BCR inh | IL-2 act | BRCA1 expr up | Mito fusion yeast | PTHR1 agonist | TCR activator
COC(=O)c1c(C)[nH]c(C(=O)OCc2ccc(F)cc2)c1C | . | . | 4.5µM | . | . | .
CC(=O)c1c(C)[nH]c(C(=O)COC(=O)Cc2ccccc2F)c1C | ? | . | . | / | . | .
O=C1c2ccccc2C(=O)C1c1ccccn1 | . | . | 2.5µM | . | . | .
CC(C)n1c(O)c(N=Nc2ccc(Cl)nn2)c2ccccc21 | . | 88 | . | . | . | .
S=C(NCCCc1cnc[nH]1)NCCCN(CCc1ccccc1)c1ccc(Br)cn1 | / | / | . | / | / | /
COC(=O)c1cc(-c2ccc(C)cc2)n[nH]1 | ? | . | 10µM | . | . | .
CCc1ccc(NS(=O)(=O)c2ccc(NC(=O)N3CCCC3)cc2)cc1 | / | / | / | / | . | /
CNc1ncc(C(=O)c2ccc(Cl)c(Cl)c2)s1 | . | . | ? | . | . | .
Cc1ccc(-c2nn3c(C)nnc3c3ccccc23)cc1S(=O)(=O)NCC(C)O (stereo not drawn) | . | / | / | . | . | /
Cc1cccc(C(=O)OCC(=O)c2ccc3c(c2)OCO3)c1O | . | . | 6.31µM | . | . | .
COc1ccc(C(C)=O)cc1CSc1nnc(Nc2ccc(C)cc2C)s1 | . | . | . | 16µM | . | .
Cc1ccc(NC(=S)N2CCCCCC2)cc1 | . | . | 12.6µM | . | . | .
O=S(=O)(Nc1ccc(NS(=O)(=O)c2ccccc2)c2ccccc12)c1ccccc1 | / | . | . | / | . | /
CCN1CCN(c2cc(C)c3cc(NC(=O)c4ccccc4F)ccc3n2)CC1 | . | / | / | . | . | /
CSc1ccccc1OCc1cc(C(=O)N2CCN(c3ncccn3)CC2)no1 | . | . | . | . | . | .
c1ccc(C(Cc2nc(-c3ccccn3)no2)c2ccccc2)cc1 | ? | . | . | . | . | .
CCc1ccc(NC(=O)CCS(=O)(=O)c2ccc3c(c2)n(C)c(=O)c(=O)n3C)cc1 | / | / | / | / | . | /
N/C(=N\O)c1ccc(N2CCN(c3ncccc3C(F)(F)F)CC2)nc1 | . | . | 3.55µM | . | . | .
O=S(=O)(c1ccccc1)N1CCC(Oc2ccc(-n3cnnn3)cc2)CC1 | ? | . | . | 35.5µM | . | .
O=C1NC(=S)N/C1=C/c1cccc2ccccc12 | ? | . | 12.6µM | . | . | .
O=C(Nc1ccc(-n2ccc(C(F)(F)F)n2)cc1)c1cccs1 | ? | . | 6.3µM | . | . | .
Cn1nnc2cc(C(=O)Nc3ccccc3)ccc21 | . | . | 7.08µM | . | . | .
Cc1cnc(C(=O)Nc2ccccc2-n2cccc2)cn1 | . | . | . | . | . | .
O=C(Nc1ccc(N2CCN(c3ncccc3C(F)(F)F)CC2)nc1)c1cccs1 | ? | . | . | . | . | .
O=C(NCc1ccccc1)C(c1c(F)cccc1Cl)N(C(=O)c1csnn1)C1CC1 (stereo not drawn) | . | . | . | . | . | .
SMILES | Chronic BCR inh | IL-2 act | BRCA1 expr up | Mito fusion yeast | PTHR1 agonist | TCR activator
CNC(=S)NNC(=O)CCn1nc(C)c(Br)c1C | / | . | . | . | . | /
O=C(Nc1ccc2c(c1)N(S(=O)(=O)c1cccs1)CCC2)c1c(F)cccc1F | ? | . | . | . | . | .
COc1cc(OC)cc(C(=O)Nc2nc3ccc(S(C)(=O)=O)cc3s2)c1 | ? | . | 5.6µM | . | . | .
O=C(NOCc1ccccc1)OCc1ccccc1 | / | . | 11.2µM | / | . | .
CC1CCC2C(=O)N(c3cccc(C(=O)Nc4ccccc4Cl)c3)C(=O)C2C1 (stereo not drawn) | . | . | . | . | . | .
Cc1[nH]n(-c2cccc(Cl)c2)c(=O)c1C=NCc1ccco1 | ? | . | 11.2µM | . | . | .
